Drawing on PubChem BioAssay (NCATS), this text covers Potency for 13 compounds.

Active and inactive are the calls of the source. Calls come from the whole dose curve.

The assay can be described thus: Cell Proliferation Assay Versus the ED40515 IL2 Independent ATL cell lines (AID 1053194). The following applies: ED40515 IL2-independent ATL cells. The source says: Adult T-cell leukemia (ATL) develops in individuals infected with human T-cell lymphotropic virus-1 (HTLV-1). Clinically, ATL is subclassified into four subtypes: smoldering, chronic, lymphomatous, and acute. Two autocrine loops (IL-2/IL-2Ralpha and IL-15/IL-15Ralpha) and one paracrine stimulation loop that involves IL-9 expression by ATL cells and IL-9Ralpha expression on monocytes are required to maintain viability and proliferation in the smoldering and chronic forms of the disease. These assays examined the differential response profiles for the MIPE library of approved and investigational drugs versus an IL2 dependent and independent matched ATL cell line, with the current submission examining the differential response profiles for drugs on an IL2 independent matched ATL cell line
Plate log growing ED40515 -IL2 cells: 1000cells/ well in 5uL phenol red free RPMI +5% FBS +1x p/s, Glutamine using 1536 well white griener tissue culture plates and multidrop cassette acoustic dispensing Columns 1 and 3 DMSO Columns 2 and 4, 9.2 uM Bortezomib Incubate 48 hours for celltiter glo 37C with 5%CO2 and 95% humidity with low evaporation lids Dispense 3 uL per well of cell titer glo with multidrop Incubate for 15 minutes at RT Read on VL/2 using Luminesence Wheel (Filter A)
On to `O=C(O)C(=O)c1cn(Cc2ccccc2)c2ccc(-c3ccc(OC(F)(F)F)cc3)cc12`, for which the Potency is 20.9 µM (active).

As for `Cn1c(CCCC(=O)O)nc2cc(N(CCCl)CCCl)ccc21`, the Potency is 18.7 µM (active).

As to `CO[C@@H](C(=O)N1Cc2[nH]nc(NC(=O)c3ccc(N4CCN(C)CC4)cc3)c2C1)c1ccccc1`, the Potency is 7.43 µM (active).

Turning to `CN(C)CCN(C)CCc1ccc(Cl)c(Cl)c1`, the Potency is 16.6 µM (active).

For the compound `CS(=O)c1ccc(-c2nc(-c3ccc(F)cc3)c(-c3ccncc3)[nH]2)cc1` (stereo not drawn), the Potency was 29.6 µM (active).

`COC[C@H]1OC(=O)c2coc3c2[C@@]1(C)C1=C(C3=O)C2CCC(=O)[C@@]2(C)C[C@H]1OC(C)=O` (stereo partly drawn): the Potency is 14.8 µM (active).

Regarding `CC(O)(CS(=O)(=O)c1ccc(F)cc1)C(=O)Nc1ccc(C#N)c(C(F)(F)F)c1` (stereo not drawn), the Potency was 18.7 µM (active).

Regarding `COC1(CS(=O)c2ccccc2)CCN(CCc2c[nH]c3ccc(F)cc23)CC1` (stereo not drawn), the Potency was 23.5 µM (active).

For `Cc1sc2c(c1C)C(c1ccc(Cl)cc1)=N[C@@H](CC(=O)OC(C)(C)C)c1nnc(C)n1-2`, the Potency is 0.0833 µM (active).

For `CNC(=O)N1N=C(c2ccc(N)cc2)c2cc3c(cc2CC1C)OCO3` (stereo not drawn), the Potency was 2.96 µM (active).

`C[C@]12CCC(=O)C(O)=C1CC[C@@H]1[C@@H]2CC[C@]2(C)C(=O)CC[C@@H]12`: the Potency is 26.4 µM (active).

In the case of `Cc1cc(SCc2sc(-c3ccc(C(F)(F)F)c(F)c3)nc2C)ccc1OCC(=O)O`, the Potency was 26.4 µM (active).

On to `Cn1cc(C2=C(c3cn(C4CCN(Cc5ccccn5)CC4)c4ccccc34)C(=O)NC2=O)c2ccccc21`, for which the Potency is 13.2 µM (active).
